# Where “and” joins values, the source holds several entries; their conditions need not be identical. Equal entries are not always repeated. Records with an inconclusive call do not appear. Entries that show only a call come without a potency. Calls of active or inactive are those of the source. The call rests on the fitted dose curve; in most records, active means well fitted cell-killing curve with a large enough effect in the repeat runs; inconclusive means weak or mixed curves, or effect the other way; inactive means flat fitted curve, though single readings scatter.
# Test: Human pregnane X receptor (PXR) small molecule agonists, qHTS cell viability counter screen (AID 1346977); further: nearly all actives have a fitted effect of over 50% in size
# Settings: PXR-Luc HepG2 viability, CellTiter-Fluor, 24 h; series mostly up to 92.4 µM
# Description: U.S. Tox21 Program National Center for Advancing Translational Sciences [NCATS] NIH Chemical Genomics Center [NCGC] U.S. Environmental Protection Agency [EPA] National Institutes of Environmental Health Sciences [NIEHS] National Toxicology Program [NTP] U.S. Food and Drug Administration [FDA] Tox21 Assay Overview: The human pregnane X receptor (hPXR) regulates the expression of several drug metabolizing enzymes and induction of these proteins is a major mechanism for developing drug resistance in cancer. One such key enzyme catalyzing the drug metabolism is cytochrome P450 3A4 (CYP3A4). Changes in CYP3A4 expression affect drug metabolism, thereby reducing the therapeutic efficacy and altering toxicological response to a drug and which finally causes adverse drug interaction. To screen Tox21 libraries for compounds that activate hPXR-mediated CYP3A4 gene expression, PXR-Luc HepG2 cells were used. Also cytotoxicity of the compounds was tested in parallel by measuring the cell viability using CellTiter-Fluor assay system in the same wells.
# Tox21 Assay Protocol Summary: PXR-Luc HepG2 cells were dispensed at 2,000 per well in 5uL of assay medium containing 5% charcoal-stripped FBS into white solid bottom 1536-well plates (Corning Life Sciences, Corning, NY) using a Multidrop Combi (Thermo Scientific, Waltham, MA) dispenser. The assay plates were incubated at 37 C and 5% CO2 for 5hr, and then 23nL of compounds dissolved in DMSO and positive control were transferred using a Pintool station (Wako, San Diego, CA). The assay plates were incubated at 37C and 5% CO2 for 24hr. For cytotoxicity read, after 23hr incubation at 37C, 1uL CellTiter-Fluor reagent (Promega Corporation, Madison, WI) was added to each well of the assay plates using Flying Reagent Dispenser (FRD, Aurora Discovery, San Diego, CA). After 1hr incubation at 37C and 5% CO2, the fluorescence signal was quantified using a ViewLux plate reader (PerkinElmer, Shelton, CT).
# Potency means the concentration at half of the fitted maximal effect.
row,Structure (SMILES),Potency
1,CCCCCCCCCCOCC(O)CN (stereo not given),26.6 µM (active)
2,CCOC(/C=C(\C)CCC=C(C)C)OCC,inactive
3,CC1=C(/C=C/C(C)=C/C=C/C(C)=C/C(=O)Nc2ccc(O)cc2)C(C)(C)CCC1,49.8 µM (active) and 26.6 µM (active)
4,CC1=C(/C=C/C(C)=C/C=C/C(C)=C\C=O)C(C)(C)CCC1,inactive
5,Brc1ccccc1-c1ccccc1,inactive
6,CN1CN(C)CN(C)C1,inactive
7,CCCCCCCOC(=O)c1ccccc1C(=O)OCCCCCCC,inactive
8,C/C=C/C=N/NC(=O)c1ccncc1,inactive
9,C=CC(=O)OCCN(CC)CC,inactive
10,COC(=O)C1=C(C)NC(C)=C(C(=O)OCCCN2CCC(c3ccccc3)(c3ccccc3)CC2)C1c1cccc([N+](=O)[O-])c1 (stereo not given),26.6 µM (active)
11,CCOC(=O)[C@@](C)(N)Cc1ccc(O)c(O)c1,inactive
12,c1cc2c3c(c1)ccc1cccc(c13)C2,inactive
13,CN1CCN(C2Cc3ccccc3Sc3ccc(Cl)cc32)CC1 (stereo not given),26.6 µM (active)
14,COC(=O)CC#N,inactive
15,CCCCCCCC(OC)OC,inactive
16,C=CC/C=C/C/C=C/C/C=C/C,inactive
17,CCOC(=O)CC(C)O (stereo not given),inactive
18,O=C1NC2CCCCN2C12CCN(CCCN1c3ccccc3CCc3ccc(Cl)cc31)CC2 (stereo not given),26.6 µM (active)
19,COC(=O)NCCC[Si](OC)(OC)OC,inactive
20,[O]=[Zr],inactive

row,Structure (SMILES),Potency
1,CCc1ccc(O)c(C(C)(C)C)c1,inactive
2,O=C1OC(OC(=O)c2cccnc2Nc2cccc(C(F)(F)F)c2)c2ccccc21 (stereo not given),inactive
3,COc1ccccc1C=O,inactive
4,C[Si](C)O[Si](C)C,inactive
5,Oc1ccc(-c2ccccc2)c(Cl)c1,inactive
6,CN(Cc1cc(Br)cc(Br)c1N)C1CCCCC1,inactive
7,Clc1cccnc1,inactive
8,CCC1(c2cnc[nH]2)Cc2ccccc2C1,inactive
9,C=CC(C)(CCC=C(C)C)OC(=O)/C=C/c1ccccc1 (stereo not given),inactive
10,CC(CN(C)C)CN1c2ccccc2CCc2ccccc21 (stereo not given),26.6 µM (active)
11,CN(C)CCCN1c2ccccc2CCc2ccccc21,30.6 µM (active) and 23.7 µM (active)
12,C[C@]12CC[C@H]3C(=CCc4cc(O)ccc43)[C@@H]1CCC2=O,inactive
13,OCCCc1cccnc1,inactive
14,CCCCCCS,inactive
15,CC(C)(C)c1n[nH]c(=O)n(N)c1=O,inactive
16,COc1ccc(C#N)cc1,inactive
17,CCN(CC)c1cccc(C)c1,inactive
18,CCCC(O)C(O)CO (stereo not given),inactive
19,CC(COC(=O)c1ccccc1)OC(=O)c1ccccc1 (stereo not given),inactive
20,Brc1ccccn1,inactive
